Measured values from PubChem BioAssay (EPA / NIEHS).
Activity calls are given as the source filed them. Rule for the calls: active = hit-call score of the fitted dose curve at least 0.9, where 1 is the maximum; inconclusive = response in the unintended direction; inactive = score below 0.9.

molecular target: Estrogen receptor (Homo sapiens) (UniProt P03372); assay: OT_ER_ERaERa_1440: Odyssey Thera (OT) 24-hour HEK293T Protein-Complementation Assay for Estrogen Receptor-alpha/-alpha Homodimer (AID 2283349);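 note: hits raise fluorescence above DMSO for agonists and antagonists alike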
Procedure: OT_ER_ERaERa_1440 is a cell-based assay that uses HEK293T, a human kidney cell line, with measurements taken at 24 hours after chemical dosing in a 384-well plate.OT_ER_ERaERa_1440 is one of one assay component(s) measured or calculated from the OT_ER_ERaERa_1440 assay. It is designed to make measurements of protein fragment complementation, a form of binding reporter, as detected with fluorescence intensity signals by Protein-fragment Complementation technology.Data from the assay component OT_ER_ERaERa_1440 was analyzed into 1 assay endpoint. This assay endpoint, OT_ER_ERaERa_1440, was analyzed in the positive analysis fitting direction relative to DMSO as the negative control and baseline of activity. Using a type of binding reporter, measures of receptor for gain-of-signal activity can be used to understand the binding at the pathway-level as they relate to the gene ESR1. Furthermore, this assay endpoint can be referred to as a primary readout, because the performed assay has only produced 1 assay endpoint. To generalize the intended target to other relatable targets, this assay endpoint is annotated to the nuclear receptor intended target family, where the subfamily is steroidal.
Protein-fragment complementation assay, or PCA, is a method for the identification and quantification of protein-protein interactions. In the PCA, the proteins of interest ("bait" and "prey") are each covalently linked to fragments of a third protein (e.g. DHFR, which acts as a "reporter"). Interaction between the bait and the prey proteins brings the fragments of the reporter protein in close proximity to allow them to form a functional reporter protein whose activity can be measured. The OT ER alpha / ER alpha assay is a homodimer PCA of the ligand binding domain (amino acids 310-547) of human ER alpha stably expressed in HEK293T cells. […] Fluorescent signal in the basal state of the assay is very low and is primarily punctuate and cytoplasmic. Modulation of this assay is quantified as an increase in mean fluorescence intensity in the nucleus (for agonists) or in the nucleus and cytoplasm (antagonists) relative to vehicle controls, and can be quantified on a high content imaging device or a laser scanning cytometer. The latter instrument is favored for this assay because of the rapid mode of data acquisition, the ability to acquire data from the entire cell population in a well (as opposed to a fraction of the well on the high content devices) and the larger dynamic range typically achieved with this instrument. To assess sensitivity of the ER alpha/ER alpha LBD assay to ligand, cells were treated with the ER agonist 17 beta-estradiol (E2) in 10-point concentration- response format for 24 hours and monitored response on a laser scanning plate cytometer (Acumen eX3; TTP Lab Tech).

Estrogen receptor (Homo sapiens), sequence (P03372 whole entry, looked up, the tested form may be a part): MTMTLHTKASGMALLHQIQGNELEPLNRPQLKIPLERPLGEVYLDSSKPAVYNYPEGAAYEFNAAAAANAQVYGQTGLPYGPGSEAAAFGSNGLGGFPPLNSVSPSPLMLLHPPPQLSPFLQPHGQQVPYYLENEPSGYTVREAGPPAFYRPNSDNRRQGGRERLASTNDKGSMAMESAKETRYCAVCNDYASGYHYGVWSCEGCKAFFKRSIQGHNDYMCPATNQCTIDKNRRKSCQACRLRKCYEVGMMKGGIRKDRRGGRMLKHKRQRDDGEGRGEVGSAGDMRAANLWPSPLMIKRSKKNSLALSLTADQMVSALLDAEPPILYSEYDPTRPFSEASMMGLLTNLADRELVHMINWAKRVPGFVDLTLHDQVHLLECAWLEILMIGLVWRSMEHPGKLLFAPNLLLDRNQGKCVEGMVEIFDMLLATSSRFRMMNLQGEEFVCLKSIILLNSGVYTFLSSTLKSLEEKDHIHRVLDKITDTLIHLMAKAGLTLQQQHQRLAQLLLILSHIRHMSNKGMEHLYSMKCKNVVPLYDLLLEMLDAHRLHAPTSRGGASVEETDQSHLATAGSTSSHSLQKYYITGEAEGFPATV

With `C[C@@H](Oc1ccc(CNC(=O)c2cccnc2Oc2ccc3c(c2)OCO3)c(F)c1)C(=O)O` as the molecule, how does the outcome read?
The outcome was “inactive”.

Which outcome does the source give for `CNC(C)=O` here?
Its outcome is “inactive”.

`CCCc1ccccc1` was tested. Which outcome did it give?
The outcome was “inactive”.

Which outcome does the source give for `Nc1ccn([C@@H]2O[C@H](CO)[C@@H](O)[C@@H]2O)c(=O)n1` here?
Its outcome is “inactive”.

Which outcome does the source give for `C[C@]12C=CC(=O)C=C1CC[C@H]1[C@@H]3C[C@@H](O)[C@](O)(C(=O)CO)[C@@]3(C)C[C@H](O)[C@@]12F` here?
The outcome was “inactive”.

`CCc1ccc(O)c(C(C)(C)C)c1` was tested. Which outcome did it give?
The outcome was “inactive”.

With `OCc1ccccc1` as the molecule, how does the outcome read?
The outcome was “inactive”.

`O=C(O)CO` was tested. Which outcome did it give?
The outcome was “inactive”.

Which outcome does the source give for `CCCC(CCC)C(=O)O` here?
The outcome was “inactive”.

For `OC(Cn1cncn1)(Cn1cncn1)c1ccc(F)cc1F`, which outcome is on record?
The outcome was “inactive”.

Which outcome does the source give for `CCCCCCCC1CCC(=O)O1` (stereo not given) here?
The outcome was “inactive”.

For `O=S(=O)(O)c1ccc(N=Nc2c(O)ccc3cc(S(=O)(=O)O)ccc23)cc1`, which outcome is on record?
The outcome was “inactive”.

For `c1ccc2cc3ccccc3cc2c1`, which outcome is on record?
The outcome was “inactive”.

Which outcome does the source give for `CC1(C)C(=O)N(Cl)C(=O)N1Cl` here?
Its outcome is “inactive”.

For `NC(N)=O`, which outcome is on record?
The outcome was “inactive”.

Which outcome does the source give for `O=C(O)c1ccc2c(c1)nc(C(=O)NC1CCN(C3CC3)CC1)n2Cc1cc(-c2ccc(Cl)s2)on1` here?
The outcome was “inactive”.

For `COS(C)(=O)=O`, which outcome is on record?
Its outcome is “inactive”.

For `NC(=O)NN=Cc1ccc([N+](=O)[O-])o1`, which outcome is on record?
Its outcome is “inactive”.

With `CCCCCCCCN(C)C` as the molecule, how does the outcome read?
Its outcome is “inactive”.

`CCn1nc(C)c2c1C(=O)NCC(c1ccc(O)cc1)=N2` was tested. Which outcome did it give?
Its outcome is “inactive”.

Which outcome does the source give for `CC[C@H](C)C(=O)O[C@H]1C[C@H](O)C=C2C=C[C@H](C)[C@H](CC[C@@H](O)C[C@@H](O)CC(=O)O)[C@H]21` here?
Its outcome is “inactive”.

With `CCOc1ccc2[nH]cc(C(=O)NCc3ccccc3)c(=O)c2n1` as the molecule, how does the outcome read?
Its outcome is “inactive”.

With `CCCCCCCCCCCCCCO` as the molecule, how does the outcome read?
The outcome was “inactive”.

With `c1ccc(C(O[C@@H]2CCCN(CCc3ccc4c(c3)OCO4)C2)c2ccccc2)cc1` as the molecule, how does the AC50 read?
The AC50 was 68.3 µM (active).

How did the outcome turn out when `Cc1nc(-c2ccccn2)ncc1C(=O)Nn1cc(C)c2cc(F)ccc21` was run?
The outcome was “inactive”.

For `COCc1nnc(-c2ccc[n+]([O-])c2)n1-c1c(Cl)c(Cl)cc2[nH]c(=O)c(=O)[nH]c12`, which outcome is on record?
The outcome was “inactive”.

Which outcome does the source give for `NC(=O)N(O)[C@@H]1COc2cc(OCc3ccccc3)ccc21` here?
Its outcome is “inactive”.

`c1ccc2ncccc2c1` was tested. Which outcome did it give?
The outcome was “inactive”.

How did the outcome turn out when `O=C1CN(N=Cc2ccc([N+](=O)[O-])o2)C(=O)N1` was run?
Its outcome is “inactive”.

How did the outcome turn out when `CCCCCCOC(=O)CC(CC(=O)OCCCCCC)(OC(=O)CCC)C(=O)OCCCCCC` was run?
The outcome was “inactive”.

`CC(C)CCCCCCOC(=O)C1CCCCC1C(=O)OCCCCCCC(C)C` (stereo not given) was tested. Which outcome did it give?
Its outcome is “inactive”.

Which outcome does the source give for `CCCCCCCCCCCCCCCCOS(=O)(=O)O` here?
Its outcome is “inactive”.

With `CC(C)c1nnc2ccc(-c3ocnc3-c3cc(F)ccc3F)cn12` as the molecule, how does the outcome read?
The outcome was “inactive”.

Which outcome does the source give for `CCCCCOC(C)=O` here?
The outcome was “inactive”.

`CCCCCCCCCC` was tested. Which outcome did it give?
Its outcome is “inactive”.

With `OCC(CO)(CO)CO` as the molecule, how does the outcome read?
Its outcome is “inactive”.

How did the outcome turn out when `C=CN1CCCC1=O` was run?
Its outcome is “inactive”.

With `O=S1(=O)CCCO1` as the molecule, how does the outcome read?
The outcome was “inactive”.

For `Cc1nccn1-c1ccc(Sc2cccc(C3(C(N)=O)CCOCC3)c2)cc1`, which outcome is on record?
The outcome was “inactive”.

For `Cc1cccc(O)c1C`, which outcome is on record?
Its outcome is “inactive”.
